# FBPA Giardia inh: qHTS Assay for Inhibitors of Fructose-1,6-bisphosphate Aldolase from Giardia Lamblia | A8B2U2 | purified Giardia FBPA | Potency, µM (doses to about 59.6 µM), without a hit: at the top dose activity, negative = inhibition, usual class: inhibitors | hit rate 0.71% among 290,000 | AID 2451, 2010; also: nearly all actives have a fitted effect of over 55% in size
#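 Giardia FBPA (40 nM reagent) was preincubated 10 min at RT with compound (up to 57.5 uM final), then substrate plus GAPDH/TPI/NAD/arsenate coupling system with diaphorase/resazurin was added; resorufin fluorescence (525/598 nm) was read after 20 min.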
# Sm TGR block: qHTS Assay for the Inhibitors of Schistosoma Mansoni Peroxiredoxins; Schistosoma mansoni thioredoxin glutathione reductase (TGR), Q962Y6; purified TGR, DTNB reduction, TNB absorbance 405 nm; Potency, µM (series often up to 114 µM), without a hit: at the top dose activity change, negative = inhibition, usual class: inhibitors; hit rate 3% among 360,000; also: nearly all actives have a fitted effect of over 60% in size
#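 Kinetic colorimetric format: TGR-catalysed, NADPH-driven DTNB reduction monitored via TNB absorbance. Enzyme dispensed at 20 nM; compound exposure 15 min at room temperature before reaction start.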
# LmPK inhibitor: qHTS Assay for Inhibitors of Leishmania Mexicana Pyruvate Kinase (LmPK); Q27686; purified LmPK, Kinase-Glo ATP luminescence, 1 h; Potency, µM (titrated, usually from 57.5 µM), inactives show top-dose activity change, negative = inhibition, most hits filed as inhibitors; hit rate 0.37% among 290,000; AID 1721, 2009
# Target sequence (Q27686 whole entry, looked up): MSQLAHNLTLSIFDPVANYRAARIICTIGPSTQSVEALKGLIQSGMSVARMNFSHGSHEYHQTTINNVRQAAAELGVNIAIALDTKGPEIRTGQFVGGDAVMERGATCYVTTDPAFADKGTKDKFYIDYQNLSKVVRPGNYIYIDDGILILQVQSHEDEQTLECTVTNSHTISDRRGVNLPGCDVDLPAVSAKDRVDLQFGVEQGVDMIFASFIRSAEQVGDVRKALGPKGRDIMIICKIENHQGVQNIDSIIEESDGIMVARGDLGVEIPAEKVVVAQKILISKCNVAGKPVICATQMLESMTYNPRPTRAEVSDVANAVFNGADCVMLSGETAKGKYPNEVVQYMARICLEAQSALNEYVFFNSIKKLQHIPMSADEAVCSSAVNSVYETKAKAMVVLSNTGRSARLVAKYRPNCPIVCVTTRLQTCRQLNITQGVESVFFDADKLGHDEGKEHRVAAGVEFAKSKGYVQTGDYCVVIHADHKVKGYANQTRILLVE
#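 ATP generated from ADP (0.1 mM) and PEP (0.5 mM) by 0.1 nM LmPK over 1 h at room temperature (pH 7.2 imidazole buffer) was detected by coupled luciferase luminescence. Values were normalized to uninhibited and no-enzyme wells.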
# RE007 growth inh: qHTS Assay for Inhibitors of the HIV-1 protein Vpr | S. pombe RE007 Vpr strain, BacTiter-Glo ATP luminescence, 24 h | Potency, µM (doses to about 92.2 µM), for inactives: at the top dose activity change, negative = less growth, most hits filed as inhibitors | hit rate 0.21% among 360,000 | AID 651644, 2012; active = well fitted falling curve with a large enough effect; inconclusive = small, poorly fitted or top-dose-only effect; inactive = no such curve, though single readings can be large or run the other way; also: nearly all actives have a fitted effect of over 50% in size
#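 Fission yeast RE007 carrying one integrated HIV-1 vpr copy, seeded at OD 0.01 in PMG+AL medium with 23 nL pinned compound. Grown 24 h at 30 degrees; viability read by BacTiter-Glo luminescence after 5 min.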
# Tb PYK inh: qHTS of Trypanosoma Brucei Inhibitors; pyruvate kinase (Trypanosoma brucei), Q57TT1; TbPYK enzyme, Kinase-Glo Plus ATP luminescence, 45 min; Potency, µM (titrated, usually from 76.8 µM), without a hit: at the top dose activity, negative = inhibition, usual class: inhibitors; hit rate 0.12% among 410,000; also: nearly all actives have a fitted effect of over 50% in size
#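 Luminescent Kinase-Glo Plus end-point after 45 min room-temperature reaction of T. brucei pyruvate kinase started with 130 uM ADP (final). Buffer TEA 50 mM pH 7.2 with KCl, MgCl2, BSA, Tween-20; titration-based qHTS with fitted concentration-effect curves.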
# Numbers without * were called inactive; ? = inconclusive; nt = no result shown; [ ] = remark or other dose. The list is not random: actives were taken first. Their share in the collection is about 3.3%. Unless noted, calls follow the shape of the dose curve; as a rule, active = well fitted curve in the direction sought with a large enough effect; inconclusive = small, poorly fitted or top-dose-only effect, or another doubt; inactive = no such curve, though single readings can be large; an effect the other way counts as inactive or inconclusive. % is scaled to controls: 0 for no effect and ±100 for the full control effect; potency is read from the fitted curve at half-maximal effect.
SMILES,FBPA Giardia inh,Sm TGR block,LmPK inhibitor,RE007 growth inh,Tb PYK inh
Cc1[nH][nH]c(=O)c1C(c1ccc(-c2ccc(Cl)c(Cl)c2)o1)c1c(C)[nH][nH]c1=O,?,40µM*,-1%,14%,-11%
CCOCCCNc1nc(C(F)(F)F)nc2c1nnn2Cc1ccccc1Cl,-1%,0%,0%,0%,3%
CN(C)S(=O)(=O)Oc1ccsc1C(=O)Nc1ccc(Cl)c(Cl)c1,-7%,-3%,2%,-24%,-7%
COC(=O)CN1CCN(C(c2ccccc2)c2ccccc2)CC1,5%,45µM*,-1%,-11%,-18%
O=S(=O)(c1ccc(F)cc1)c1nc(-c2ccccc2F)oc1N1CCCCC1,-13%,10µM*,-4%,-12%,-17%
CC(C)(C)NS(=O)(=O)c1ccc(CCC(=O)NCc2ccco2)cc1,-1%,35µM*,4%,17%,-6%
COc1ccccc1N1CCN(/N=C/C=C\c2ccco2)CC1,0%,40µM*,-8%,-16%,-6%
COc1ccc(/C=N/NC(=O)c2ccn[nH]2)cc1COc1ccc([N+](=O)[O-])c(C)c1,-2%,6%,-2%,7%,2%
O=C(NCc1ccccc1)C(=O)NCC(c1ccco1)S(=O)(=O)c1cccs1 (stereo unspecified),nt,?,nt,nt,-4%
Cc1nc(N2CCN(Cc3ccccc3)CC2)c(C#N)c2c1COC(C)(C)C2,0%,-12%,2%,-9%,2%
CC1(C)CC(=O)C=C(NC2=CC3OC(c4ccccc4)OCC3OC2=O)C1 (stereo unspecified),1%,20µM*,-2%,-16%,-19%
Cc1ccc(S(=O)(=O)CNC(=S)c2cccc(Cl)c2)cc1,-7%,3.5µM*,2%,-11%,-4%
Cc1cc(NC(=O)CSc2nc(=O)n(CCCN(C)C)c3c2CCCC3)no1,nt,-7%,nt,0%,3%
COc1ccc2nc(C)cc(N3CCC(C(N)=O)CC3)c2c1,-1%,5%,6%,-10%,-3%
N#Cc1ccc(CSc2nnc(Cc3cccs3)n2Cc2ccco2)cc1,-15%,11µM*,-3%,-23%,?
CCCCN(C)C(=O)C1CCN(c2ccc(S(=O)(=O)N3CCOCC3)cc2[N+](=O)[O-])CC1,nt,45µM*,nt,5%,-8%
Cc1cc(S(=O)(=O)N2CCCC2)ccc1OCC(=O)NCc1ccco1,3%,40µM*,-6%,-4%,3%
O=C(C=Cc1ccccc1F)c1ccccc1,nt,nt,nt,?,-8%
CCc1cccc2c(C(=O)CCl)c[nH]c12,3%,7.9µM*,-1%,22%,-5%
CCCN(CC#CCOc1ccc(OC)cc1)CCC,?,13µM*,-2%,3%,18%
c1cc2c(cc1CCNC1C3CC4CC(C3)CC1C4)OCO2 (stereo unspecified),?,-5%,0%,3%,29%
O=S(=O)(NCC(c1cccs1)S(=O)(=O)c1ccccc1)c1ccc(F)cc1 (stereo unspecified),nt,0.5µM*,nt,nt,5%
O=C(c1cccnc1)N(Cc1ccccc1)C(c1ccccc1)c1nc2ccccc2[nH]1 (stereo unspecified),nt,nt,nt,-26%,1%
CCc1ccc(-c2nc(CS(=O)CC(=O)NCc3ccccc3)c(C)o2)cc1 (stereo unspecified),nt,8.9µM*,-4%,15%,-5%
CCOC(=O)C1Nc2ccc(C(=O)O)cc2C2C=CCC12 (stereo unspecified),?,?,9%,0%,-11%
SMILES,FBPA Giardia inh,Sm TGR block,LmPK inhibitor,RE007 growth inh,Tb PYK inh
Cc1ccc(S(=O)(=O)N(CC(=O)NCc2ccco2)Cc2ccc(F)cc2)cc1,-21%,40µM*,9%,27%,-4%
O=C(CSc1ccc2nnc(-c3ccccn3)n2n1)NCc1ccc2c(c1)OCO2,-11%,-6%,0%,-9%,7%
CCN(CC)c1ccc(NC(=O)c2sc3ccccc3c2Cl)cc1,nt,-2%,nt,nt,-11%
COc1ccc(NC(=O)CC2C(=O)N(c3cccc(OC)c3)C(=O)N2CCc2cccs2)cc1 (stereo unspecified),nt,2%,nt,nt,-6%
Cc1cc(C(=O)Nc2ccccn2)cs1,0%,-3%,14µM*,-18%,-16%
O=C(NCc1ccco1)/C(=C\c1ccco1)NC(=O)c1ccc(Br)o1,-29%,28µM*,7%,-19%,-12%
CN(C)C(C(=O)NC1CCCCC1)c1ccc(Cl)cc1 (stereo unspecified),4%,2%,2%,3%,2%
N#Cc1nc(COc2ccccc2F)oc1NCc1ccc(F)cc1,0%,25µM*,7%,-4%,-5%
CN(C(=O)c1cccc(NC(=O)Cc2cccc(NC(=O)C3CCN(C(=O)C4CCC4)CC3)c2)c1)C1CCC1,nt,nt,nt,-14%,-1%
CCOC(=O)CNC(=O)C(Cc1ccccc1)NC(=O)OCc1ccccc1 (stereo unspecified),3%,-12%,14µM*,8%,0%
CCOc1ccc(C(=O)N2CCn3c2nc2ccccc23)cc1,0%,45µM*,-1%,1%,-5%
Cc1nn(CCCC(=O)NCc2ccco2)c(=O)c2nn(-c3ccccc3)c(C)c12,nt,-13%,1%,-2%,-9%
CS(=O)(=O)N1CCC(Oc2ccccc2C(=O)NC2CCCCCC2)CC1,-1%,-6%,3%,-19%,3%
Cc1c(N=C2C=CC(=O)c3ccccc32)c(=O)n(-c2ccccc2)n1C,18µM*,13µM*,?,?,?
COc1ccc(C(Nc2ccccn2)c2oc(CO)cc(=O)c2O)cc1 (stereo unspecified),?,2.8µM*,-5%,7%,?
Cc1cc2n(c1)CCn1c(C)ccc1-2,?,45µM*,-3%,nt,nt
Cc1ccc(-n2nc(C)c(NC(=O)CCl)c2C)cc1,2%,50µM*,5%,nt,-8%
COc1ccc(-c2nnc3ccc(SCC(=O)NCc4ccco4)nn23)cc1,5%,40µM*,1%,18%,-11%
COc1ccc(C(c2oc(CO)cc(=O)c2O)c2oc(CO)cc(=O)c2O)cc1,-17%,35µM*,2%,3%,-1%
Cc1ccc(Cn2c(C(=O)NCCCN3CCOCC3)cc3sccc32)cc1,3%,-16%,4%,-17%,0%
CC(C)(C)OC(=O)c1c(N)n(Cc2ccco2)c2nc3ccccc3nc12,-1%,28µM*,7%,2%,-7%
O=C(Nc1ccccc1C(=O)N/N=C/c1ccco1)c1ccc(F)cc1,-16%,3%,16µM*,22µM*,-1%
